HSF1 inhib: HSF1 inhibition. NIH3T3-HGL HSE-luciferase, MG132-induced, luminescence 8 h; stronger effect = lower value. activity change, negative = inhibition, % at 7.5 µM (by protocol). 300,000 tested, 0.77% active. AID 2098;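 active = more than half of replicate wells show activity change below -50%, luminescence cut by over half; inconclusive = some wells, but at most half, below -50%; inactive = no replicate well below -50%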;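 also: luciferase reports HSF-1 transcriptional activity via heat shock element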
FXN GAA850 act: frataxin GAA850 promoter activation; AID 540364; activation, % at 6 µM; HEK293 lucGAA850 FXN promoter luciferase reporter, 24 h; percent of 10 µM SAHA response; 360,000 tested, 0.56% active;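 active = activation above the average of all compounds screened plus 3 SD, cutoff fixed separately per campaign, cut at about 7.5% in these data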
AHR activator: activators of human aryl hydrocarbon receptor | P35869 | AHR-responsive luciferase reporter cells, luminescence | activation, % at 5 µM | 320,000 tested, 2.5% active; in the data active = activation above about 47%
Target sequence (P35869 whole entry, looked up): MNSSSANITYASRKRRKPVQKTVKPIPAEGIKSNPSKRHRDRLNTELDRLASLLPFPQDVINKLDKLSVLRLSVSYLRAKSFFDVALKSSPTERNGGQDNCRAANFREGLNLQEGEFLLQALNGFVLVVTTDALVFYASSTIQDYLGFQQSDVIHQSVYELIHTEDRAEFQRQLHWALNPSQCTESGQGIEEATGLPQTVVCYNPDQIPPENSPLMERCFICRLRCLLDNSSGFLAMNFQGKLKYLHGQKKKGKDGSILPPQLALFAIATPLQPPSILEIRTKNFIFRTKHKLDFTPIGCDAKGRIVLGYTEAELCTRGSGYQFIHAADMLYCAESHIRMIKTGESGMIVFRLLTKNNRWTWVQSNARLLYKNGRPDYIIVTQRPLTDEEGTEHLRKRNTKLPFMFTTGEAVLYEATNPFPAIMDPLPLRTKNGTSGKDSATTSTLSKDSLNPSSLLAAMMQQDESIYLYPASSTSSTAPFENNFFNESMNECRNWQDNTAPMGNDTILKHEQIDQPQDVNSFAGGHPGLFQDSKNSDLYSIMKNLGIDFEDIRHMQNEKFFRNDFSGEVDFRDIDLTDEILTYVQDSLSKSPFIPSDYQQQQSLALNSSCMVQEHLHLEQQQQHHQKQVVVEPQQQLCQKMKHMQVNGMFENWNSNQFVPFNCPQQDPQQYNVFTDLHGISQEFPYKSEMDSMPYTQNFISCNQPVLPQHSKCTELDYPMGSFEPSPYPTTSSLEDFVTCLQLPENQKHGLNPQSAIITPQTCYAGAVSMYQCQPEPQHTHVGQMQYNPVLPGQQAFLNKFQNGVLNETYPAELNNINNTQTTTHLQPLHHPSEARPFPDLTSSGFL
HSF-1 act: increases HSF-1 driven luciferase reporter signal | NIH3T3-HGL HSF-1 luciferase reporter, MG132, 8 h; 100% = twice DMSO control signal | activation, % at 9 µM | 300,000 tested, 1.7% active;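 active = mean replicate activation of at least 50% with a set share of replicates each reaching 50%; inconclusive = only one of those two conditions met; inactive = mean below 50% and too few replicates reaching it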
Each line names hits and unclear results; the compound was inactive in the other large screens. Only some compounds are listed: those with a hit (about 4.6% of all), similar ones and a draw of the others.

CCc1ccc(/C=C2/SC(=S)N(CC(=O)Nc3nc4ccccc4s3)C2=O)cc1	none
N#C/C(=C\c1cccs1)C(=O)NCc1ccccc1	none
COCCN(Cc1cc2ccc(C)c(C)c2nc1Cl)C(=O)N1CCOCC1	HSF-1 act 55
Cc1ccc(N=Nc2c(N)n[nH]c2N)cc1	none
CC(NCCc1ccc(S(N)(=O)=O)cc1)C(=O)NCCc1ccc(F)cc1 (configuration not stated)	none
COC(=O)c1cc(-c2ccc(OC)cc2F)nc2nc(SC)[nH]c(=O)c12	none
Cc1ccc(/C=C/C(=O)c2ccc(O)cc2)cc1	none
CCOC(=O)COc1ccc(Br)cc1/C=C/c1[nH]c(=O)[nH]c(=O)c1[N+](=O)[O-]	HSF-1 act 85
O=C(Nc1ccc(O)cc1)c1ccc(NC(=O)c2cccs2)cc1	HSF-1 act 65
COc1ccc2c(c1)-c1c(sn(-c3ccc(OC)c(OC)c3)c1=S)C(C)(C)N2	none
Cc1cc(NCc2ccccc2)n2ncc(-c3ccccc3)c2n1	HSF-1 act 80
CCCCC1=CC2=CC(=O)C(C)(OC(=O)c3cccs3)C(=O)C2=CO1 (configuration not stated)	none
CCc1nc(SCC(=O)N2CCc3cc(OC)c(OC)cc3C2)c(C#N)cc1C	none
CCN(CC)c1ccc(NC(=O)c2[nH]c(C)c(C(C)=O)c2C)c(C)c1	none
CCOCCn1c(CN2CCCCC2)nc2c1c(=O)n(C)c(=O)n2C	none
O=S(=O)(Cc1cc(-c2ccccc2Cl)no1)c1ccccc1	HSF-1 act 72
CCOc1ccc(NCc2cccn2-c2nnc(N3CCC(C(=O)NCCCN4C(C)CCCC4C)CC3)s2)cc1 (configuration not stated)	none
CC1(C)CC(=O)C/C(=N/NC(=O)CCCOc2ccc(Cl)cc2Cl)C1	HSF-1 act inconclusive
Nc1ccc(O)c2ccccc12	AHR activator 57 (no result: FXN GAA850 act)
Cc1sc2nc(C3CC3)nc(SCC(=O)N3CCCc4ccccc43)c2c1C	none (no result: FXN GAA850 act)
CCC(C)(C)n1nnnc1CN1CCC(NC(=O)c2ccccc2C)CC1	none
O=C(NCc1cccc(Br)c1)c1cc(-c2ccccc2)nn1CC1CC(c2cccnc2)=NO1 (configuration not stated)	none
COc1ccc(CCNC(=O)c2ccccc2NC(=O)CN2CCN(c3ccccc3O)CC2)cc1	none (no result: HSF1 inhib, AHR activator, HSF-1 act)
COc1ccc(C(=O)Nc2cccc3cccnc23)cc1OC	HSF-1 act 68
CCc1cccc(CC)c1NC(=O)C1SC(=Nc2ccccc2C)C(c2nc3ccccc3s2)=C1N (configuration not stated)	AHR activator 54
O=C(CN1CCN(C(=O)c2ccccc2F)CC1)Nc1ccc(Br)cc1	AHR activator 56
CCn1c(SCc2nc3ccccc3s2)nnc1-c1ccccc1	none
Cn1cc(Cl)c(C(=O)Nc2nccs2)n1	none
O=C(Nc1ccc2c(c1)OCO2)c1c[nH]c(=O)n(-c2ccc(F)cc2)c1=O	AHR activator 55
COc1ccc(C2NC(=O)c3ccccc3N2)cc1OC (configuration not stated)	AHR activator 48
O=C(Nc1nccs1)c1ccc(-c2ccc([N+](=O)[O-])cc2)o1	none
Cc1ccc(CNC(=O)c2cc3c(C)nc4ccccc4c3o2)cc1	none
COc1ccc(NC(=O)Nc2ccon2)c(OC)c1	AHR activator 56
COc1ccc(/C=N/NC(=O)c2ccccc2OC)cc1COc1ccc(C)cc1	AHR activator 47.4
COc1ccc(-c2nc(C#N)c(NCC3CCCO3)o2)cc1 (configuration not stated)	none
Cc1ccc(-c2nc3cc(N)ccc3o2)cc1	AHR activator 73
CCCCNC(=O)c1[nH]c(C)c(C(C)=O)c1C	AHR activator 67
CN(Cc1cn[nH]c1-c1ccc(-c2ccccc2)cc1)CC1CCOCC1	none
CC(C)c1ccccc1NC(=O)Nc1ccc2c(c1)OCO2	AHR activator 56
CCC(=O)NC(c1ccc(OC)cc1)c1cc(Cl)c2cccnc2c1O (configuration not stated)	HSF1 inhib -64
COc1ccc2c(/C=C/c3cc[n+](C)cc3)c[nH]c2c1	none
O=C(O)c1cccnc1Sc1ccc(Cl)cc1	none
CCN(CCCNC(=O)CCCN1C(=O)COc2ccc(C)cc21)c1cccc(C)c1	HSF-1 act 101
CCOc1ccc(-c2nnc3ccc(SCC(=O)Nc4nc5ccccc5s4)nn23)cc1	AHR activator 73
Cc1nn(C)cc1C(=O)/C=C/c1ccc([N+](=O)[O-])cc1	HSF-1 act 61.4
CCN(CC)S(=O)(=O)c1ccc(Cl)c(C(=O)Oc2cccc(-c3cnc4ccccc4n3)c2)c1	none
Cc1ccc(N2CC(C(=O)N3CCC(C(=O)Nc4nncs4)CC3)CC2=O)cc1 (configuration not stated)	none
CCN1CCCC1CNC(=O)c1cc2c(-c3ccc(Cl)cc3)nn(C)c2s1 (configuration not stated)	AHR activator 59
COc1ccc(S(=O)(=O)NCC(c2cccnc2)N2CCN(C)CC2)cc1C (configuration not stated)	none
COCCn1c(C)cc(C2=NNC(=Nc3ccccc3F)SC2)c1C	HSF1 inhib -89
Cc1ccnc(NC(=O)CCS(=O)(=O)c2ccccc2)c1	none
N=c1c(C(=O)NCCc2ccccc2)cc2c(=O)n3ccccc3nc2n1Cc1ccco1	HSF-1 act 75
COc1ccc(C/C(O)=C(\C#N)c2nc3ccccc3[nH]2)cc1OC	HSF-1 act 59
Cc1ccccc1-n1c(=O)cc(N2CCc3ccccc3C2)[nH]c1=O	none
CC(C)C(=O)Nc1cccc(-c2cn3ccccc3n2)c1	none
COCCn1c(SCC(=O)NCC2CCCO2)nc2c([nH]c3ccccc32)c1=O (configuration not stated)	AHR activator 59
CCOC(=O)c1c(-c2ccccc2)csc1NC(=O)CCN1CCOCC1	HSF-1 act 74
C/C(=N\Nc1cc(N2CCOCC2)ncn1)c1cccc([N+](=O)[O-])c1	none
CCOc1cccc(-c2nnc3sc(C4CCCCC4)nn23)c1	none
CCOc1ccc2nc(N3CCCCCC3)sc2c1	HSF-1 act 71.7
Cc1nn(Cc2ccccc2)c(C)c1/C=N/NC(=O)c1cccnc1	AHR activator 71.0
N#Cc1ncc(Cc2ccccc2)nc1C#N	HSF-1 act 97
Cc1cc(C)nc(-n2cc(C(=O)c3cc(F)ccc3O)cn2)n1	AHR activator 53
COc1ccc(-c2nn(-c3ccccc3)cc2C(N)=O)cc1OC	AHR activator 75.0
Cc1cccc(NC(=O)NCCCCc2ccccc2)c1	none
O=C(Nc1ccc(F)cc1)Nc1ccc2c(c1)OCO2	AHR activator 67
O=C(CCSc1ccccc1)Nc1nc2c(s1)CCCC2	none
COc1cc(CN2CCCC(CCC(=O)NCc3ccc(C)o3)C2)cc2c1OCO2 (configuration not stated)	none
CCc1ccc2oc(-c3ccc(OC)cc3)cc(=Nc3c(C)n(C)n(-c4ccccc4)c3=O)c2c1	AHR activator 56.6
CN1CC(COCc2ccccc2)Oc2ccccc2S1(=O)=O (configuration not stated)	none (no result: HSF1 inhib, AHR activator, HSF-1 act)
COCCNC(=O)c1csc2c1CCCC2	none
COc1ccccc1NC(=O)Nc1nc(CC(=O)Nc2cc(F)ccc2F)cs1	AHR activator 63
COc1ccccc1CCn1c(N)cc(=O)[nH]c1=O	AHR activator 53.4
Nc1ccc2c(c1)Nc1ccccc1CC2	AHR activator 50
S=C(NCc1ccco1)N1CCN(c2ccccc2Cl)CC1	HSF-1 act 70
